# Most compounds without a hit are left out; they make up all but 3.6% or so of the library.
# Sfp PPTase inh = Sfp phosphopantetheinyl transferase inhibition; Biochemical Sfp PPTase activity, qHTS; actives 3.5% (n = 310,000); Potency, µM, for inactives: largest response in the series, negative = inhibition, actives largely listed as inhibitors; Q9F4F7; AID 1490;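 note: the enzyme is Sfp with the accession as filed and its product quenches rhodamine fluorescence; 0% = enzyme reaction without inhibitor and -100% = no enzyme wells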
#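 With Hepes-Na pH 7.6 buffer containing 10 mM MgCl2, Sfp (15 nM) modified BHQ-2-YbbR (12.5 uM) using rhodamine-CoA (5 uM). Two reads 30 minutes apart at 525/598 nm yielded each well's rate.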
# NPSR antag = neuropeptide S receptor (human) antagonism, cAMP; actives 1% (n = 220,000); Potency, µM (highest dose often 38.3 µM), without a hit: top-dose activity change, negative = inhibition, actives largely listed as inhibitors; Q6W5P4; CHO-NPSR cells, cAMP TR-FRET, antagonist mode; note: % is set by controls: 0 for no effect and ±100 for the full control effect; nearly all actives have a fitted effect of over 50% in size
# Target sequence (Q6W5P4 whole entry, looked up): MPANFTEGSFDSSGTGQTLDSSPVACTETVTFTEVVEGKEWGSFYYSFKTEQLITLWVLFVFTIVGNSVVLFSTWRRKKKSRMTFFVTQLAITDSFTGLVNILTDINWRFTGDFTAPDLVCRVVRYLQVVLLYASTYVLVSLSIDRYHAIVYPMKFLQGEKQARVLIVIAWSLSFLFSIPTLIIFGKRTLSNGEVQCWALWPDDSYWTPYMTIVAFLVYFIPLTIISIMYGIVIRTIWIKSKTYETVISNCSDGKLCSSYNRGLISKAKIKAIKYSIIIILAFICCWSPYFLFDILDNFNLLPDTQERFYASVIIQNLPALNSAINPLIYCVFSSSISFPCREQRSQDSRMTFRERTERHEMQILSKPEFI
# Epigenetic reg = epigenetic control regulation, reporter derepression | Potency, µM (doses to about 53.9 µM), without a hit: top-dose GFP activation, most hits filed as activators | actives 0.2% (n = 280,000) | murine LDR cells, GFP reporter derepression, 30 h; note: % of control where 0% means no effect; nearly all actives have a fitted effect of over 60% in size
#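 Readout is the number of GFP-expressing murine LDR cells, counted by cytometry following washing. Cells were treated with compound for 30 h at 37 C; the stably integrated CMV-GFP locus is normally silent.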
# KAT2A inh = inhibitors of human GCN5L2 histone acetyltransferase; GCN5L2 HAT assay, ThioGlo1 CoA-SH fluorescence; Potency, µM (highest dose often 58.9 µM), inactives show top-dose activity change, negative = inhibition, actives largely listed as inhibitors; actives 0.21% (n = 390,000); Q92830; note: % is set by controls: 0 for no effect and ±100 for the full control effect
#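 Titration-based screen in which CoA formation is detected via maleimide probe ThioGlo1 (50uM) turning fluorescent on thiol reaction; substrates H3(1-25) 75uM and acetyl-CoA 70uM, GCN5L2 20nM, 20 min incubation at room temperature.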
# KDM4E inh = JMJD2E (human) inhibition | B2RXH2 | actives 1.6% (n = 230,000) | Potency, µM (highest dose often 57.1 µM), without a hit: at the highest dose activity change, negative = inhibition, most hits filed as inhibitors | JMJD2E catalytic domain, FDH-coupled NADH fluorescence (FDH is formaldehyde dehydrogenase);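 note: 0% = wells with enzyme and -100% = buffer wells without enzyme; nearly all actives have a fitted effect of over 50% in size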
# Target sequence (B2RXH2 1-337 limits assumed): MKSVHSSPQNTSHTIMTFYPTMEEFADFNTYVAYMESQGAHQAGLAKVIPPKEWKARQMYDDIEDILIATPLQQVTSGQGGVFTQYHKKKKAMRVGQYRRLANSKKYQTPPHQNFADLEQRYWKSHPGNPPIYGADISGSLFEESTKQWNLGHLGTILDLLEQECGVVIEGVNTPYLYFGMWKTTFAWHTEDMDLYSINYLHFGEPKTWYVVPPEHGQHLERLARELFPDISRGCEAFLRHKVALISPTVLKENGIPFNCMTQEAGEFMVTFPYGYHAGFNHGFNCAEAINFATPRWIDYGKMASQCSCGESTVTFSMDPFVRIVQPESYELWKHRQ
# IMPase Li cell = IMPase inhibition in cells with lithium potentiation; CHO-M1 cells, IP1 TR-FRET (IP-One), carbachol + lithium; Potency, µM (titrated, usually from 59.4 µM), without a hit: top-dose activity, negative = IMPase inhibition, actives largely listed as inhibitors; actives 0.35% (n = 210,000);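 note: IP1 builds up when IMPase is blocked and the TR-FRET signal falls; plate controls were basal vehicle for no effect and high inhibitor control for full effect; nearly all actives have a fitted effect of over 50% in size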
#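 CHO cells stably expressing M1 receptor (2000/well, cultured 16–30 h) treated 30 min at 37C with compound plus low lithium. Cytosolic IP1 by TR-FRET (665/620 ratio and 620 channel) after 10 min lysis; AC50 by Hill fit.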
# An asterisk follows results filed as active; ? = inconclusive; . = not tested or not shown; ! = repeats disagree; [ ] = remark or other dose. Unless noted, calls come from the whole dose curve; as a rule, active = well fitted curve in the direction sought with a large enough effect; inconclusive = small, poorly fitted or top-dose-only effect, or another doubt; inactive = no such curve, though single readings can be large; an effect the other way counts as inactive or inconclusive. Potency is the fitted concentration of half-maximal effect.
SMILES,Sfp PPTase inh,NPSR antag,Epigenetic reg,KAT2A inh,KDM4E inh,IMPase Li cell
COCCCN(C(=S)Nc1c(C)cc(C)cc1C)C(C)c1ccccn1 (centres undefined),22µM*,-6%,2%,-2%,5%,10%
COCCn1c(=O)c(-c2cccs2)nc2cnc(N(C)C)nc21,21%,.,.,-15%,.,0%
S=C(Nc1cccc(Cl)c1Cl)Nn1cnnc1,35µM*,17%,0%,17%,-3%,-2%
CN(CCO)Cc1ncccc1O,.,.,.,.,.,-7%
O=C1[C@H]2[C@H]3[C@H](O)[C@H](O)C/C(=N/OC[C@@H](O)COCc4ccco4)[C@H]3CC[C@@H]2C(=O)N1Cc1ccc2c(c1)OCO2,9%,.,1%[10.1 µM],.,.,.
O=C1CC(Sc2ncccn2)C(=O)N1c1ccccc1 (centres undefined),-3%,7%[46.1 µM],3%,0%,6%,18%[38.3 µM]
O=C(NCc1cccc(F)c1)c1cccc(NC(=O)c2nsc3ccccc23)c1,.,.,-2%,3%,.,.
CCc1c(C)sc(NC(=O)OC)c1C(=O)N1CCCCC1,50µM*,-21%[46.1 µM],0%,3%,-8%,-8%[38.3 µM]
COc1ccc(/C=C2\SC(=O)N(CC(=O)Nc3cccnc3)C2=O)cc1OC,45µM*,-7%,5%,-9%,-6%,11%
Cc1ccc(-c2noc(CCC(=O)NCc3ccco3)n2)cc1,56µM*,-14%[46.1 µM],2%,-5%,-2%,18%[38.3 µM]
COc1ccc(C(C[N+](=O)[O-])c2c(C)cc3ccccn23)cc1 (centres undefined),6%,-21%,4%,-13%,?,12%
NCC(=O)N[C@@H](CCCN=C(N)N)C(=O)NCC(=O)N[C@@H](CC(=O)O)C(=O)N[C@@H](CO)C(=O)O,21%,.,.,-27%,.,.
CC(=O)N/N=C/c1cc(C(C)(C)C)cc(/C=N/NC(C)=O)c1O,14%,-7%,4%,0%,22µM*,5%
Cc1noc(C)c1CSc1nc2ccccc2s1,-8%,-8%[46.1 µM],-1%,?,-1%,16%[38.3 µM]
CCCc1nc(Nc2nc3ccccc3o2)nc(C)c1C(=O)OCC,18%,?,12%,-4%,6%,9%[38.3 µM]
CCCCCCCCCCCCCCC[C@@H](O)[C@H](CO)NC(=O)CCCCCCC,29%,.,2%,-9%,7%,1%
COc1ccc(-c2nc3cnc(N4CCN(C)CC4)nc3n(Cc3ccc(F)cc3)c2=O)cc1,?,.,.,-15%,.,-7%
CCCC[C@@H](C=O)NC(=O)[C@H](CC(C)C)NC(=O)[C@H](CC(C)C)NC(C)=O,19%,.,11µM*,5%,.,?
Cc1ccc(NC(=O)CC2SC(=O)N(c3ccccc3)C2=O)cc1 (centres undefined),20µM*,?,-1%,-23%,-10%,2%
CNC(=O)C1(CC(C)C)C=CCN1C(C)=O (centres undefined),2%,18%,-1%,-1%,7%,4%
CC(C)(C)C1=CC=C(C(C)(C)C)C(=O)C1=O,1.6µM*,56%,0%,-25%,-13%,.
CCCCNC(=S)NCCN1CCCCC1,56µM*,12%[46.1 µM],5%,0%,-6%,5%
COc1ccc(-n2c(=O)c(-c3ccccc3)nc3cnc(N4CCOCC4)nc32)cc1,28%,.,.,-11%,.,1%
CCCCCCCCCCOC(=O)Cn1c(COc2ccc(OC)cc2)[n+](C)c2ccccc21,35µM*,.,.,-6%,.,.
CCOc1ccc(S(=O)(=O)c2cn(Cc3ccc(C)cc3)c3ccc(OC)cc3c2=O)cc1,.,.,-5%,-6%,.,.
SMILES,Sfp PPTase inh,NPSR antag,Epigenetic reg,KAT2A inh,KDM4E inh,IMPase Li cell
O=C1OC(Nc2ccc3c(c2)OCO3)c2ccccc21 (centres undefined),56µM*,-19%[46.1 µM],-5%,-7%,?,6%[38.3 µM]
CCOc1ccc(NC(=O)c2cc3c(=O)n(C)c4ccccc4c3n2C)cc1,16%,-14%[46.1 µM],13%,-3%,?,7.9µM*
CCCCn1c(=O)c2ccccc2n2c(=S)[nH]nc12,?,.,.,-9%,.,.
S=c1nc(C23CC4CC(CC(C4)C2)C3)[nH][nH]1,56µM*,5%,1%,0%,-24%,.
CCCCCC(=O)N(CN1C(=O)CCC1=O)c1ccccc1,9%,-7%[46.1 µM],-1%,3%,4%,13%[38.3 µM]
CC1=NN2C(=N)/C(=C\c3cc(C)n(-c4cccc(C)c4)c3C)C(=O)N=C2S1,-18%,13µM*,-1%,-5%,?,.
O=C(NNC(=O)c1cc(-c2ccco2)nc2ccccc12)c1ccccc1,20µM*,-23%,1%,-22%,?,.
CCOC(=O)/C(C#N)=C/c1cc(C)n(-c2ccccc2)c1C,-8%,-10%[46.1 µM],-3%,-7%,-29%,6%[38.3 µM]
O=[N+]([O-])c1ccc(O)c(/C=N/Nc2nn[nH]n2)c1,14%,15%,2%,-5%,14µM*,11%
COc1ccc(-n2c(C)cc(C(=O)CN3CCCCC3)c2C)cc1,7%,5%,0%,-5%,-26%,23%
CSc1cnn(-c2ccccc2)c(=O)c1SC,79µM*,?,7%,-1%,2%,11µM*
Cc1c(N(C)S(=O)(=O)c2cccc(C(=O)NC(C)C)c2)c(=O)n(-c2ccccc2)n1C,79µM*,.,.,1%,.,.
CCC(=O)N1c2ccccc2NC2=C(C(=O)CC(c3ccco3)C2)C1c1ccco1 (centres undefined),-21%,-15%[46.1 µM],-1%,-8%,-26%,5%[38.3 µM]
C/C(=N\Nc1cc(-c2ccccc2)nc(-c2ccccc2)n1)c1ccc(O)c(C)c1,12%,-37%,0%,4%,-4%,1%
O=C(O)CSc1cc(NS(=O)(=O)c2cccc([N+](=O)[O-])c2)c2ccccc2c1O,2.8µM*,-25%,?,41%,?,.
CN1CCN(c2ncc3nc(-c4cc(F)cc(F)c4)c(=O)n(CCc4ccccc4)c3n2)CC1,-5%,.,.,-11%,.,14%
CSCC[C@H](NC(=O)[C@H](CC(C)C)N(C)C(=O)[C@@H]1CCCN1C(=O)[C@H](Cc1ccccc1)NC(=O)[C@H](Cc1ccccc1)NC(=O)CCC(C)N)C(=O)O (some centres undefined),-20%,.,.,-7%,.,.
CCCCN(C)c1nc(-c2ccco2)c2c(c1C#N)CC(C)(C)OC2,35µM*,?,1%,-27%,?,2%[38.3 µM]
Cc1ccccc1-c1noc(-c2ccccc2C(=O)NCc2ccco2)n1,45µM*,33%,9%,-3%,5%,.
CCn1c(C)cc(/C=C2/NC(=O)N(CC(=O)Nc3cccc(C)c3)C2=O)c1C,6%,10%,0%,-10%,22µM*,-8%
O=C1C=C[C@@H](O)[C@H]2[C@@H]3C(=O)N(C[C@@H]4CCCO4)C(=O)[C@@H]3CC[C@H]12,-4%,.,0%[10.1 µM],.,.,.
Cc1ccc(C)c(Nc2nnc(-c3ccc(C)c(S(=O)(=O)N4CCN(C)CC4)c3)c3ccccc23)c1,.,.,-1%,-4%,.,.

# Bioassay records as filed in PubChem BioAssay.
